Results: PubChem BioAssay AID1259423 (Fisher Drug Discovery Resource Center, 2018)
The campaign covered roughly 270,000 compounds. About 410 (0.15%) were called active. Rule as the data show it: active = activation above about 40%; inactive = the rest, inconclusive results apart. The sample as a whole holds a higher share of actives than the screen did.

Test system: Aedes aegypti neuropeptide Y-like receptor 7 (NPYLR7)
Test: agonists of mosquito NPYLR7 receptor, primary screen, cell-based, Aedes aegypti, calcium fluorescence, mosquito biting behavior (AID 1259423);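 also: 0% = vehicle and 100% = reference agonist at the receptor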
Details: HEK293T NPYLR7/Galpha15, GCaMP6s calcium fluorescence, at 10 µM, stronger effect = higher value
[1] = measured here: Max-Min RFU normalised activation

Row | Structure (SMILES) | activation | activation [1] [%]
1 | CCCCN(C)C(=O)c1nn(Cc2ccc(S(=O)(=O)N(C)c3ccccc3)cc2)c2ccccc12 | 11.3% (inactive) | 10
2 | CNC(C)c1nc2ccccc2c(=O)n1-c1ccc(Br)cc1 (stereo not drawn) | 0.997% (inactive) | 9.08
3 | CC(C)CN(Cc1cc(NC(=O)c2cccc(F)c2)ccc1N(C)C1CCN(C)CC1)C(=O)c1ccccc1Cl | 1.98% (inactive) | 1.76
4 | N#[N+]c1c[nH]c2ccccc2c1=O | -8.5% (inactive) | -5.61
